Test results taken from PubChem BioAssay (NCI).
The panel holds about 79,000 compounds, 15% with a hit somewhere; the sample as a whole holds those more often. Activity calls are given as the source filed them. Rule as the data show it: active = growth inhibition above about 70%; inactive = the rest.

Assay: NCI Yeast Anticancer Drug Screen. Data for the mgt1 strain (AID 153)
Conditions: S. cerevisiae mgt1 mutant growth inhibition, active compounds read high
Experimental: Growth inhibition of yeast strains with defined genetic alterations is measured as a screen for potential anti-cancer activity. Selected strains with alterations in DNA damage repair or cell cycle control were exposed to compounds and growth inhibition was measured relative to vehicle treated controls. The strain used in this assay is mgt1

SMILES | growth inhibition (at 1.2 µM) | growth inhibition (at 3.7 µM) | growth inhibition (at 11.0 µM) | growth inhibition (at 33.0 µM) | growth inhibition (at 100.0 µM)
CCOC(=O)c1[nH]n(-c2ccccc2)c(=O)c1C=NC(=S)C(N)=S | -6% (inactive) | -10% (inactive) | -16% (inactive) | 34% (inactive) | 97% (active)
Cc1ccc(Cl)cc1NC(=O)OCCN(C)C(=O)Nc1cc(Cl)ccc1C | -29% (inactive) | -28% (inactive) | -29% (inactive) | -24% (inactive) | 2% (inactive)
O=C(O)CCCC1CCCc2c1ccc1ccccc21 (stereo not given) | -4% (inactive) | -3% (inactive) | 4% (inactive) | 59% (inactive) | 99% (active)
Oc1ccc(SCc2ccc(NCc3ccccc3)cc2)cc1 | -4% (inactive) | 7% (inactive) | 22% (inactive) | 47% (inactive) | 87% (active)
O=C(O)c1ccccc1/C=N/N=C1c2ccccc2-c2ccccc21 | -1% (inactive) | 0% (inactive) | 0% (inactive) | -1% (inactive) | 3% (inactive)
CC(C)CCCC(C)C1CCC2C3CCC4=CC(=O)/C(=C\O)CC4(C)C3CCC12C (stereo not given) | -1% (inactive) | 1% (inactive) | 1% (inactive) | 0% (inactive) | 6% (inactive)
CCCCCCCCCCCCCCCCCC(=O)NCCCN(C)C | -13% (inactive) | -11% (inactive) | -19% (inactive) | 98% (active) | 98% (active)
CCCCOP(=O)(CCCP(=O)(OCCCC)OCCCC)OCCCC | -3% (inactive) | -3% (inactive) | -1% (inactive) | 10% (inactive) | 42% (inactive)
